From PubChem BioAssay (NCATS) come the findings set out here.

Each structure is given as a SMILES string. Results filed as inconclusive are left out. Active and inactive are the calls of the source. Unless noted, the call rests on the fitted dose curve; in most records, active means well fitted curve in the direction sought with a large enough effect; inconclusive means small, poorly fitted or top-dose-only effect, or another doubt; inactive means no such curve, though single readings can be large; an effect the other way counts as inactive or inconclusive.

Assay [1] in a line: Cell Viability - BJ (AID 421; calls by dose curve;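 further: potency means the concentration at half of the fitted maximal effect; cells exposed to compound for 40 hours at 37 °C before readout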). To be noted: BJ fibroblast viability, qHTS. An outline of the steps: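 Normal human BJ foreskin fibroblasts, 1500/well in complete medium, treated 40 hr at 37 °C. Cellular ATP by CellTiter-Glo luminescence; normalized to DMSO and 100 uM tamoxifen, AC50 from Hill fit.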
Assay [2] can be described thus: Cell Viability - HepG2 (AID 433; calls by dose curve;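 further: potency means the concentration at half of the fitted maximal effect; cells exposed to compound for 40 hours; potency for ATP loss meaning cytotoxicity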). To be noted: qHTS. In short, it runs like this: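 Read-out is luciferase-based quantitation of cellular ATP as a measure of viable HepG2 cells after 40 h treatment at 37 °C. Signal decrease is scaled between DMSO-only and 100 uM tamoxifen controls, with AC50 fitted by the Hill equation.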
On the technique in general: qHTS replaces the single test concentration by a dilution series.

Assay [3] can be described thus: Cell Viability - Mesenchymal (AID 546).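 Further: cells exposed to compound for 40 hours before reading.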 The conditions noted are these: mesenchymal cells viability, qHTS; activity change, negative = cytotoxicity: at 91.7 µM (top of the series). An outline of the steps:
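Normal human renal glomerulus-derived kidney mesenchymal cells, 1000 per well in complete medium, were treated with compounds for 40 hr at 37 °C. Viability was read as intracellular ATP by CellTiter-Glo luminescence; AC50 values came from Hill-equation fits of qHTS concentration-response data.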

Assay [4] is described as follows: Cell Viability - LYMP2-021 (AID 974).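 Further: compound exposure lasts 24 hours at 37 °C; nearly all actives have a fitted effect of over 55% in size.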 Further: potency means the concentration at half of the fitted maximal effect. On activity change, negative = cytotoxicity: on the % scale 0 is the no-effect control and ±100 the full control effect. To be noted: LYMP2-021 lymphoblastoid cells viability; series mostly up to 92.2 µM. In short, it runs like this: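 Concentration-response cytotoxicity in a human lymphoblastoid line: 24 hr treatment at 37 C in complete culture medium, tetraoctylammonium bromide as positive control, luminescent ATP quantitation as viability measure.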

Assay [5] in a line: Cell Viability - LYMP2-025 (AID 976).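 Further: plate controls were DMSO only for no effect and tetraoctylammonium bromide control for full effect.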 The conditions noted are these: LYMP2-025 lymphoblastoid cell viability; series mostly up to 92.2 µM. An outline of the steps:
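In qHTS format, LYMP2-025 lymphoblastoid cells in complete culture medium received compound for 24 hr; ATP-based CellTiter-Glo signal gave viability, with AC50 derived by Hill equation.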

Assay [6] can be described thus: Cell Viability - LYMP2-018 (AID 985). Further: nearly all actives have a fitted effect of over 50% in size. Further: potency means the concentration at half of the fitted maximal effect.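 On activity change, negative = cytotoxicity: plate controls were DMSO only for no effect and tetraoctylammonium bromide at 92 µM for full effect.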 The conditions noted are these: LYMP2-018 lymphoblastoid cells, viability (qHTS); series mostly up to 92.2 µM. In short, it runs like this: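 Acute cytotoxicity is scored as a concentration-dependent drop in intracellular ATP after 24 hr exposure of the lymphoblastoid line in complete culture medium, measured by luciferase luminescence. Potency is expressed as AC50 from Hill modelling.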

The nature of assay [7]: Cell Viability - LYMP2-022 (AID 987). Further: nearly all actives have a fitted effect of over 55% in size. Further: potency means the concentration at half of the fitted maximal effect. The conditions noted are these: LYMP2-022 lymphoblastoid cell viability; series mostly up to 92.2 µM. In short, it runs like this: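 Acute toxicity in a human lymphoblastoid line is scored as decreased intracellular ATP after 24 hr compound treatment at 37 C. ATP is measured by CellTiter-Glo luminescence; curves are fitted with the Hill equation to give AC50.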

Assay [8] in a line: Cell Viability - LYMP2-024 (AID 988). Further: nearly all actives have a fitted effect of over 60% in size. Further: potency means the concentration at half of the fitted maximal effect.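 On activity change, negative = cytotoxicity: plate controls were DMSO only for no effect and 92 µM tetraoctylammonium bromide for full effect.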 To be noted: LYMP2-024 lymphoblastoid cell viability; series mostly up to 92.2 µM. In short, it runs like this:
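Acute toxicity is measured as concentration-dependent loss of intracellular ATP in a human lymphoblastoid line treated 24 hours at 37 C. Luciferase luminescence quantifies ATP; AC50 values come from standard Hill-equation modelling.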

Assay [9] in a line: qHTS assay for small molecule antagonists of retinoid X receptor alpha signaling (AID 588546; active means well fitted inhibition curve with a large enough effect in the signal ratio, with a control signal flat, not every such curve was filed as active; the % refers to the signal ratio; further: potency means the concentration at half of the fitted maximal effect;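 on max response: cells stimulated with 9-cis-retinoic acid as agonist; on the % scale 0 is the no-effect control and ±100 the full control effect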). The conditions noted are these: HEK293T RXRa-UAS-bla, beta-lactamase ratio, antagonist mode; measured here: W530 green channel, cytotoxicity proxy. An outline of the steps: (§1)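 Beta-lactamase reporter inhibition, read as CCF4 fluorescence ratio (ex 405, em 460/530 nm) after 2 h at RT. HEK293T UAS-bla cells, 2500/well, were stimulated with 9-cis-RA at 500 or 100 nM final alongside test compound for 18 h at 37 C.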

Assay [10] has as its target Retinoic acid receptor RXR-alpha (Homo sapiens) (UniProt P19793). The description is as above. The conditions noted are these: HEK293T RXRa-UAS-bla, beta-lactamase ratio, antagonist mode. An outline of the steps:
as §1

Assay [11] in a line: Cellular Toxicity (caspase-3) Jurkat (AID 655).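 Further: cells exposed to compound for 16 h at 37 °C before reading.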 The conditions noted are these: Jurkat caspase-3 activation, luminescence; caspase-3 activation: at 92.2 µM (top of the series), DMSO = 0%, tamoxifen = 100%. An outline of the steps:
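5000 Jurkat cells/well; compound 16 hr, 37 °C; Caspase-Glo 3/7 added, 20 min RT; luminescence read. Norm: DMSO = 0%, tamoxifen 100 uM = 100%. AC50, Hill model.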

Assay [12] is described as follows: Cell Viability - LYMP2-003 (AID 965).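 Further: cells exposed to compounds for 24 h before reading; 0% = DMSO only and full effect = 92 µM tetraoctylammonium bromide; nearly all actives have a fitted effect of over 50% in size.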 The conditions noted are these: LYMP2-003 lymphoblastoid cell viability; series mostly up to 92.2 µM. In short, it runs like this: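 Seed 2500 lymphoblastoid cells/well; incubate 5 hr, 37 C; add compounds; incubate 24 hr, 37 C; add CellTiter-Glo, 30 min RT; read luminescence. AC50 from Hill fit.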
Assay [13] can be described thus: Cell Viability - LYMP2-011 (AID 969).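 Further: cells exposed to compound for 24 hours; 0% = DMSO only and full inhibition = 92 µM tetraoctylammonium bromide; nearly all actives have a fitted effect of over 60% in size.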 To be noted: LYMP2-011 lymphoblastoid cells viability; series mostly up to 92.2 µM. An outline of the steps: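 Acute toxicity is scored as a concentration-dependent drop in intracellular ATP of a human lymphoblastoid line after 24 hr treatment. Values are AC50s modeled with the Hill equation.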
Assay [14] in a line: Cell Viability - LYMP2-023 (AID 975).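 Further: cellular ATP measured by luciferase luminescence as viability proxy; cells exposed to compound for 24 hours at 37 °C; plate controls were DMSO only for no effect and 92 µM tetraoctylammonium bromide control for full effect; nearly all actives have a fitted effect of over 55% in size.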 To be noted: LYMP2-023 lymphoblastoid cell viability; series mostly up to 92.2 µM. An outline of the steps: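 Concentration-dependent drop in intracellular ATP measures acute cytotoxicity in a human lymphoblastoid line treated for 24 hours in complete culture medium. AC50 values are taken from Hill-equation fits of qHTS data.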
A short description of assay [15]: Cell Viability - LYMP2-002 (AID 977).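 Further: plate controls were DMSO only for no effect and 92 µM tetraoctylammonium bromide for full effect.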 To be noted: LYMP2-002 lymphoblastoid cell viability, qHTS; series mostly up to 92.2 µM. An outline of the steps:
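Luminescent ATP readout (CellTiter-Glo, 30 min room temperature) after 24 h compound exposure at 37 C of a human lymphoblastoid line, 2500 cells/well. AC50 values derived by standard Hill fitting of qHTS concentration-response data.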

Assay [16] can be described thus: Cell Viability - LYMP2-008 (AID 980). Further: on the % scale 0 is the no-effect control and ±100 the full control effect; nearly all actives have a fitted effect of over 60% in size. The conditions noted are these: LYMP2-008 lymphoblastoid cell viability, qHTS; series mostly up to 92.2 µM. In short, it runs like this:
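Acute cytotoxicity is scored as concentration-dependent loss of cellular ATP in a human lymphoblastoid line after 24 hr treatment at 37 C. ATP is quantified by luciferase luminescence.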

A short description of assay [17]: Cell Viability - LYMP2-014 (AID 983).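 Further: plate controls were DMSO only for no effect and 92 µM tetraoctylammonium bromide for full effect; nearly all actives have a fitted effect of over 50% in size.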 To be noted: LYMP2-014 lymphoblastoid cells, viability qHTS; series mostly up to 92.2 µM. In short, it runs like this: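 Decrease in intracellular ATP after 24 hr treatment at 37 C, measured by luciferase luminescence, indicated cytotoxicity. Concentration-response data were fitted with the standard Hill equation to give AC50.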

Assay [18] is described as follows: Cell Viability - LYMP2-016 (AID 984).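 Further: cells exposed to compound for 24 hours at 37 °C; on the % scale 0 is the no-effect control and ±100 the full control effect; nearly all actives have a fitted effect of over 55% in size.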 To be noted: LYMP2-016 lymphoblastoid cell viability, qHTS; series mostly up to 92.2 µM. In short, it runs like this: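 Cells were seeded at 2500 per well and rested 5 hr before a 24 hr compound exposure at 37 C. Viability was then gauged as cellular ATP by luciferase luminescence, with AC50 values fitted to the Hill equation.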

Assay [19] in a line: Cell Viability - LYMP2-026 (AID 989). Further: on the % scale 0 is the no-effect control and ±100 the full control effect; nearly all actives have a fitted effect of over 50% in size. The conditions noted are these: LYMP2-026 lymphoblastoid cell viability, qHTS; series mostly up to 92.2 µM. In short, it runs like this: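 Concentration-dependent loss of intracellular ATP in human lymphoblastoid cells after 24 hr at 37 C, quantified by luciferase luminescence. AC50 derived from standard Hill equation.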
The nature of assay [20]: qHTS assay for environmental chemicals that activate the Aryl hydrocarbon Receptor (AhR) signaling pathway (AID 651777). Further: nearly all actives have a fitted effect of over 15% in size. Further: potency means the concentration at half of the fitted maximal effect. On activation: % of control where 0% means no effect. To be noted: 1A2-DRE human hepatoma cells, luciferase, 24 h; activation: stronger effect = higher value. In short, it runs like this: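 Stable CYP1A2 promoter/DRE-luciferase human hepatoma line treated 24 hr; One-Glo luminescence, 30 min RT.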

Chain of Retinoic acid receptor RXR-alpha (Homo sapiens) (P19793 whole entry, looked up): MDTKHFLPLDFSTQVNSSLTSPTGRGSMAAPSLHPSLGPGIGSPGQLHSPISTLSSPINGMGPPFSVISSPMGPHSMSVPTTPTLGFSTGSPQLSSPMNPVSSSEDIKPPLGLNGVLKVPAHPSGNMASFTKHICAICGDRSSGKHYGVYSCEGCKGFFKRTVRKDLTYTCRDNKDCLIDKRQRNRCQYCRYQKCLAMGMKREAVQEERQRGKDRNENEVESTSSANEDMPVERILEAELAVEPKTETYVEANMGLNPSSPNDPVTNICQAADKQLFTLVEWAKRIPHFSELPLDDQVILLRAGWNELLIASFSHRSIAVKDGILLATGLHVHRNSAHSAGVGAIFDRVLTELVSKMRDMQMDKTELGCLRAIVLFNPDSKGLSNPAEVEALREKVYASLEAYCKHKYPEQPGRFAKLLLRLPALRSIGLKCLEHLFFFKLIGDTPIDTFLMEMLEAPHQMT

Consider `Oc1ccc(O)c2c(O)cccc12`, for which the Potency in assay [1] is > 92 µM (inactive); in [2], > 92 µM (inactive); in assay [4], 50.1 µM (active); in assay [6], 50.1 µM (active); in [7], 50.1 µM (active); in [8], 50.1 µM (active). The Potency result in assay [3] and in assay [5] was “inactive” each time. Besides, the max response in [9] was -12.8%; in assay [10], -1.49% (inactive).

Take `CCCCCCN`: the Potency in assay [1] and in [2] was > 92 µM (inactive) in each case. Further, the Potency entry in [3], in assay [11], in [12], in [13], in [4] and in assay [14] was “inactive” throughout. Also, the Potency result in [5], in assay [15], in assay [16], in assay [17], in assay [18] and in assay [6] was “inactive” in each case. Further, the Potency entry in assay [7], in assay [8] and in assay [19] was “inactive” in each case. The values for the max response in assay [9] and in assay [10] were -7.66% and 2.42% (inactive), respectively. For the same molecule, the activation in [20] is -0.159% (inactive).

With `Cc1c2ccccc2c(C)c2c1ccc1ccccc12`, the Potency is 13.8 µM (active) in assay [1] and 8.91 µM (active) in assay [10]. For the same molecule, the Potency entry in assay [3], in assay [11], in [12], in assay [13], in assay [4] and in [14] was “inactive” in each case. Besides, the Potency entry in [5], in [15], in assay [16], in [17], in [18] and in assay [6] was “inactive” throughout. In addition, the Potency entry in assay [7], in assay [8] and in [19] was “inactive” in each case. Further, in [9], the max response was -10.9%.

As to `CC(=O)Nc1cccc(C)c1`, the Potency in assay [1] and in assay [2] was > 92 µM (inactive) in each case. Further, the Potency entry in [3], in [11], in assay [12], in [13], in assay [4] and in assay [14] was “inactive” each time. The Potency result in assay [5], in [15], in [16], in [17], in assay [18] and in [6] was “inactive” throughout. For the same molecule, the Potency result in assay [7], in assay [8] and in assay [19] was “inactive” in each case. Moreover, the results for the max response in [9] and in [10] were 1.11% and 1.56% (inactive), respectively. Also, the activation in assay [20] was 0.306% (inactive).

As for `C=CC(C)(O)CCCC(C)CCCC(C)CCCC(C)C` (configuration not stated), the Potency in [1] and in assay [2] was > 92 µM (inactive) each time. Also, the Potency result in assay [3], in assay [11], in [12], in assay [13], in [4] and in [14] was “inactive” each time. The Potency result in assay [5], in assay [16], in assay [17], in [18], in [6] and in assay [7] was “inactive” throughout. The Potency result in assay [8] and in assay [19] was “inactive” throughout. In addition, the max response was -10.2% in [9] and 7.39% (inactive) in [10]. The activation in assay [20] is -0.417% (inactive).

With `CCOc1ccc2nc(N)sc2c1`, the results for the Potency in assay [1], in assay [2] and in [20] were > 92 µM (inactive), > 92 µM (inactive) and 10 µM (active), respectively. Further, the Potency result in [3], in [11], in assay [12], in [13], in assay [4] and in assay [14] was “inactive” in each case. The Potency entry in assay [5], in assay [15], in [16], in [17], in assay [18] and in assay [6] was “inactive” in each case. The Potency result in assay [7], in assay [8] and in assay [19] was “inactive” throughout. For the same molecule, the max response in assay [9] is -8.45%; in assay [10] it was -7.66% (inactive).
